According to PubChem BioAssay (NCI):
Values joined by “and” are separate entries in the source; they are usually repeats but may differ in a detail not shown here. Equal values may be shown once. This is part of a sample that, as a whole, favours compounds with a hit. Of some 79,000 tested, about 15% had one in any assay. Where a structure was tested more than once in an assay, its records may differ in their call. Active and inactive are the calls of the source. Rule as the data show it: active = growth inhibition above about 70%; inactive = the rest.

What was measured:
[1] = NCI Yeast Anticancer Drug Screen. Data for the rad50 strain (AID 155);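 also: 0% = growth of vehicle-only cultures of the same strain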; conditions: S. cerevisiae rad50 strain growth inhibition; at 50.0 µM; stronger effect = higher value
In short: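 Inhibition values express reduced yeast growth in compound-treated cultures relative to vehicle-treated controls.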

[2] = NCI Yeast Anticancer Drug Screen. Data for the mec2-1 strain (AID 157); conditions: S. cerevisiae mec2-1 strain, at 50.0 µM, stronger effect = higher value
In short: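 mec2-1 yeast strain, carrying an alteration in DNA damage repair or cell cycle control, was exposed to compounds; growth inhibition was measured relative to vehicle-treated controls.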

[3] = NCI Yeast Anticancer Drug Screen. Data for the sgs1 mgt1 strain (AID 161);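 also: 0% = growth of cultures given vehicle only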; conditions: S. cerevisiae sgs1 mgt1 strain, at 50.0 µM, stronger effect = higher value
In short: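 Growth of a repair-deficient yeast mutant was monitored after compound treatment and expressed as inhibition relative to vehicle-treated cultures.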

[4] = NCI Yeast Anticancer Drug Screen. Data for the cln2 rad14 strain (AID 165);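 also: 0% = growth equal to vehicle treated cultures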; conditions: S. cerevisiae cln2 rad14 strain, at 50.0 µM, stronger effect = higher value
In short: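 Yeast carrying cln2 and rad14 alterations (cell cycle control and DNA damage repair) were exposed to compounds. Growth inhibition was measured against vehicle-treated controls.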

[5] = NCI Yeast Anticancer Drug Screen. Data for the bub3 strain (AID 167); conditions: S. cerevisiae bub3 mutant strain, at 50.0 µM, stronger effect = higher value
In short: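 Steps: expose the mutant yeast strain to compound; grow alongside vehicle-treated cultures; measure growth; express inhibition against the vehicle cultures.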

[6] = NCI Yeast Anticancer Drug Screen. Data for the mlh1 rad18 strain (AID 175); conditions: S. cerevisiae mlh1 rad18 strain growth inhibition; at 50.0 µM; stronger effect = higher value
In short: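 Growth inhibition of the yeast strain was measured after compound exposure and expressed relative to vehicle-treated controls. The strain carries defined defects in DNA damage repair.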

| SMILES | growth inhibition [1] | growth inhibition [2] | growth inhibition [3] | growth inhibition [4] | growth inhibition [5] | growth inhibition [6] |
| --- | --- | --- | --- | --- | --- | --- |
| c1ccc2c(c1)[Se]c1ccccc1[Se]2 | -14.2% (inactive) | -22.8% (inactive) | 0.65% (inactive) | 8.55% (inactive) | 23.1% (inactive) | -7.45% (inactive) |
| NCCCNCCCN | 5.2% (inactive) | -3.1% (inactive) | -3.95% (inactive) | -4.3% (inactive) | 7.85% (inactive) | -11.7% (inactive) |
| O/N=C1\CN2CCC1CC2 | 15.9% (inactive) | 13.2% (inactive) | 1.7% (inactive) | 15.4% (inactive) | 10.4% (inactive) | 20.3% (inactive) |
| O=C(N/N=C/c1cc(Br)cc(Br)c1[O-])c1ccccc1O.O=C(N/N=C/c1cc(Br)cc(Br)c1[O-])c1ccccc1O.[Fe+2] | 20.4% (inactive) | 21.7% (inactive) | 52% (inactive) | -34.8% (inactive) | 34.4% (inactive) | 43.8% (inactive) |
| CC[As](CC)SCC1OC(OC(C)=O)C(OC(C)=O)C(OC(C)=O)C1OC(C)=O (stereo unspecified) | 99.1% (active) | 98.5% (active) | 68.2% (inactive) | 99.5% (active) | 65.8% (inactive) | 98.9% (active) |
| NCCN.NCCN.[Cl-].[O]=[Re]=[O] | -8.05% (inactive) | -8.55% (inactive) | 6.4% (inactive) | -62.5% (inactive) | -22.4% (inactive) | -0.6% (inactive) |
| CC1=CC(C)=Nc2ccc(C)cc2N1 | -2.65% (inactive) | -0.6% (inactive) | -5.95% (inactive) | -2.65% (inactive) | -6% (inactive) | 22.2% (inactive) |
| CCCCSP(=S)(SCCCC)c1ccc(Cl)cc1 | 30.7% (inactive) | 9.4% (inactive) | 13.8% (inactive) | 17.6% (inactive) | 19% (inactive) | 14.2% (inactive) |
| COc1cc(C(=O)O)cc(OC)c1OC | -19.9% (inactive) | -19.6% (inactive) | -23.1% (inactive) | -26.8% (inactive) | 2.05% (inactive) | -9.95% (inactive) |
| CCOP(=O)(OCC)C(C)(CC)/N=C(\N)NC#N (stereo unspecified) | -4.8% (inactive) | -36.9% (inactive) | -8.85% (inactive) | 12% (inactive) | 15% (inactive) | -18.1% (inactive) |
| O.O.[NH-]C1(C(=O)O)CCCC1.[NH-]C1(C(=O)O)CCCC1.[Ni+2] | -12% (inactive) | -15.9% (inactive) | -16.6% (inactive) | 19.4% (inactive) | -48.9% (inactive) | -17.4% (inactive) |
| [Cl][Pt+2][Cl].[NH-]c1ccc(Cl)cc1[NH-] | 9.7% (inactive) | -11.9% (inactive) | -3.05% (inactive) | 8.15% (inactive) | -11.1% (inactive) | 7.5% (inactive) |
| O=[N+]([O-])NC1=NCCN1CCO | -8.85% (inactive) | -3.95% (inactive) | -2.15% (inactive) | -16.6% (inactive) | -26.1% (inactive) | -18.9% (inactive) |
| [O-][N+]12CCCCC1C1CC(C2)C2CCCC(c3ccccc3)N2C1 (stereo unspecified) | 3.55% (inactive) | -25.1% (inactive) | -22.8% (inactive) | -34.8% (inactive) | -28% (inactive) | -59.2% (inactive) |
| CC(C)(C)NC(=O)C(Cl)Cl | -0.65% (inactive) | -5.7% (inactive) | -5.85% (inactive) | -9.6% (inactive) | 5.15% (inactive) | 3.35% (inactive) |
| O=C(CC(=O)C(F)(F)F)c1ccco1 | 34% (inactive) | -25.9% (inactive) | -19.1% (inactive) | -49.8% (inactive) | -16.5% (inactive) | -8.45% (inactive) |
| [N-]=[N+]=NC1=C(N=[N+]=[N-])c2cccc3cccc(c23)C1=O | 46.3% (inactive) | 29.1% (inactive) | 55.3% (inactive) | 55.6% (inactive) | 21.1% (inactive) | 81.9% (active) |
| CCCCC1CN1C(=N)OCC (stereo unspecified) | 6.65% (inactive) | -0.6% (inactive) | 15.4% (inactive) | 59.1% (inactive) | 0.9% (inactive) | 29.1% (inactive) |
| C=CCn1cc2c3c(cccc31)C1CC(C)CN(C)C1C2 (stereo unspecified) | 34.5% (inactive) | 36% (inactive) | 25% (inactive) | 39.9% (inactive) | 33.6% (inactive) | 28.9% (inactive) |
| Clc1ccc2c(c1)Cc1cc(N(CCBr)CCBr)ccc1-2 | 24.8% (inactive) | 13.1% (inactive) | 40% (inactive) | 46.6% (inactive) | 12.4% (inactive) | 47.1% (inactive) |
| CC1=C[C@H]2[C@@]3(O)[C@H](C)C[C@]4(OC(=O)C(C)C)[C@H]([C@@H]3C=C(CO)C[C@]2(O)C1=O)C4(C)C | 20.1% (inactive) | 14.3% (inactive) | 4.8% (inactive) | 3.9% (inactive) | 20.8% (inactive) | 10.8% (inactive) |

| SMILES | growth inhibition [1] | growth inhibition [2] | growth inhibition [3] | growth inhibition [4] | growth inhibition [5] | growth inhibition [6] |
| --- | --- | --- | --- | --- | --- | --- |
| CCOc1ccc2c(N/N=C/c3ccc(N(CCCl)CCCl)cc3)cc(C)nc2c1 | 96.3% (active) | 97.6% (active) | 97.3% (active) | 97.8% (active) | 95.7% (active) | 96.3% (active) |
| CC(=O)CC(C)=O.[Cl][Sb]1([Cl])[CH2]CC[CH2]1 | -22.4% (inactive) | -11.8% (inactive) | -17.1% (inactive) | -0.75% (inactive) | 1.25% (inactive) | 5.55% (inactive) |
| O=CC(O)C(O)C1[O][Sb][O]C1CO (stereo unspecified) | 0.75% (inactive) | -1.7% (inactive) | -4.45% (inactive) | -53.9% (inactive) | -5.85% (inactive) | -8.85% (inactive) |
| [N-]=[N+]=NC1(C(=O)O)CCCC1 | 0.95% (inactive) | -6.85% (inactive) | -15.4% (inactive) | -14.2% (inactive) | -5.75% (inactive) | -34.8% (inactive) |
| CCCCCCCCCCCCCCC[As](=O)(O)CCCCCCCCCCCCCCC | 21.8% (inactive) | 0.75% (inactive) | 11.9% (inactive) | 8.45% (inactive) | 6.75% (inactive) | 12.9% (inactive) |
| [Br][Ni][Br].c1ccc([PH+](CC[PH+](c2ccccc2)c2ccccc2)c2ccccc2)cc1 | -36.1% (inactive) | -7.15% (inactive) | -23.8% (inactive) | 32.2% (inactive) | 8.9% (inactive) | 0.9% (inactive) |
| C#CCC1(OC(N)=O)CCCCC1 | 19.2% (inactive) | 14.8% (inactive) | -1.35% (inactive) | -38.2% (inactive) | 3.65% (inactive) | -16.6% (inactive) |
| O=C(OC1CN2CCC1CC2)N(c1ccccc1)c1ccccc1 (stereo unspecified) | 2.35% (inactive) | 0.25% (inactive) | -4.1% (inactive) | -4.75% (inactive) | 3.5% (inactive) | 13.3% (inactive) |
| C=CCC1(/C(=C\CC)CCC)C(=O)NC(=O)NC1=O | 15.1% (inactive) | -0.3% (inactive) | 1.75% (inactive) | -32% (inactive) | -0.2% (inactive) | 12.3% (inactive) |
| COP1(=S)OCC(C(C)(C)C)CO1 (stereo unspecified) | 7.1% (inactive) | 1.2% (inactive) | -2.1% (inactive) | -14.4% (inactive) | 25.9% (inactive) | -3.55% (inactive) |
| CCN(CC)CCN1C(=O)NC(=O)C(CC)(c2ccccc2)C1=O (stereo unspecified) | 4.1% (inactive) | 9.4% (inactive) | -6% (inactive) | 2.9% (inactive) | 8.05% (inactive) | 4.9% (inactive) |
| CN(C(=O)Oc1ccccc1)c1ccc(S(=O)(=O)F)cc1 | 97.8% (active) | 98.7% (active) | 98.8% (active) | 96.4% (active) | 98.5% (active) | 98.7% (active) |
| C[CH2][Sn]([CH2]C)([O]C(=O)c1ccccc1F)[O]C(=O)c1ccccc1F | -8.75% (inactive) | 27.6% (inactive) | 4.1% (inactive) | 22.6% (inactive) | 22.8% (inactive) | 28.1% (inactive) |
| CNC(=O)Oc1ccc2c(C)cc(=O)oc2c1 | 21.1% (inactive) | 0.2% (inactive) | 4.55% (inactive) | -27% (inactive) | 17.2% (inactive) | 15.3% (inactive) |
| Cn1c(=O)c2ncnnc2n(C)c1=O | 31.6% (inactive) | 22.9% (inactive) | 27.9% (inactive) | 0.5% (inactive) | 36.8% (inactive) | 45.1% (inactive) |
| COc1ccc2[nH]cc(CN(C)C)c2c1 | 21.4% (inactive) | -7.6% (inactive) | -10.2% (inactive) | 5.3% (inactive) | -6.35% (inactive) | 18.6% (inactive) |
| COc1cc2c(cc1OC)C13CCN4CC5=CCOC(CC(=O)O)C(C5CC41)C3N2 (stereo unspecified) | 14.2% (inactive) and -40.6% (inactive) | 26.1% (inactive) and -27.1% (inactive) | 47.1% (inactive) and -32.6% (inactive) | 91.8% (active) and 10.6% (inactive) | -18.6% (inactive) and -38.2% (inactive) | 3.35% (inactive) and -34.1% (inactive) |
| CCOC(=O)C1(O)N=C(c2ccccc2)c2ccccc2-n2cccc21 (stereo unspecified) | -21.4% (inactive) | -45.2% (inactive) | -2.6% (inactive) | -23.9% (inactive) | 10.2% (inactive) | -3.2% (inactive) |
| O=P(O)(O)CCCP(=O)(O)O.[Zn+2] | -10.9% (inactive) | -27.4% (inactive) | -7.05% (inactive) | -6.1% (inactive) | -12.7% (inactive) | 29.1% (inactive) |
| [Br][Hg][CH]1CCC2CCCC1O2 (stereo unspecified) | 99.5% (active) | 99.2% (active) | 99.5% (active) | 99% (active) | 99.3% (active) | 99.5% (active) |
